Measurements reported in PubChem BioAssay AID1159580 (chemical genetic matrix, 2015).
The campaign covered roughly 5,500 compounds. About 2,000 (36%) were called active. Not shown: some 18% with an inconclusive outcome. Rule as the data show it: active = normalized growth mostly below about 0.91 (no sharp cut-off); inconclusive = no clear call, values can overlap the other calls; inactive = mostly above about 0.92. The list shows a part of the results.

Experiment: chemical genetic growth profiling, strain panel (AID 1159580);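 also: tested at 20 µM; growth read once vehicle control cultures reached saturation at 30 °C; 1 = growth at the plate median or of vehicle wells; lower values mean less growth of the strain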
Conditions: growth OD

Measured: normalized growth

C[C@H]1COc2c(N3CCN(C)CC3)c(F)cc3c(=O)c(C(=O)O)cn1c23
inactive: S. cerevisiae deletion strains, locus YJR075W, strain HOC1, stronger effect = lower value 0.991 | S. cerevisiae deletion strains, locus YKL009W, strain mrt4, stronger effect = lower value 1.01 | S. cerevisiae deletion strains, locus YKL068W, stronger effect = lower value 1 | S. cerevisiae deletion strains, locus YKL085W, strain MDH1 (second series), stronger effect = lower value 1.01 | S. cerevisiae deletion strains, locus YKL085W, strain MDH1, stronger effect = lower value 1.01 | S. cerevisiae deletion strains, locus YKL160W, strain elf1, stronger effect = lower value 1.01 | S. cerevisiae deletion strains, locus YKL190W, strain CNB1, stronger effect = lower value 0.998 | S. cerevisiae deletion strains, locus YKR001C, strain vps1, stronger effect = lower value 1.03 | S. cerevisiae deletion strains, locus YKR026C, strain gcn3, stronger effect = lower value 1.02 | S. cerevisiae deletion strains, locus YKR091W, strain srl3, stronger effect = lower value 1.03 | S. cerevisiae deletion strains, locus YLL001W, strain dnm1, stronger effect = lower value 1.04 | S. cerevisiae deletion strains, locus YLL026W, stronger effect = lower value 1.03 | S. cerevisiae deletion strains, locus YLL041C, strain sdh2, stronger effect = lower value 1.02 | S. cerevisiae deletion strains, locus YLR027C, strain aat2, stronger effect = lower value 1.03 | S. cerevisiae deletion strains, locus YLR039C, strain RIC1, stronger effect = lower value 1.01 | S. cerevisiae deletion strains, locus YLR058C, strain SHM2, stronger effect = lower value 1.01 | S. cerevisiae deletion strains, locus YLR102C, strain apc9, stronger effect = lower value 1.01 | S. cerevisiae deletion strains, locus YLR113W, strain HOG1, stronger effect = lower value 1.03 | S. cerevisiae deletion strains, locus YLR221C, strain rsa3, stronger effect = lower value 0.984 | S. cerevisiae deletion strains, locus YLR258W, strain gsy2, stronger effect = lower value 1.02 | S. cerevisiae deletion strains, locus YLR262C, strain YPT6 (second series), stronger effect = lower value 1.02 | S. cerevisiae deletion strains, locus YLR262C, strain YPT6, stronger effect = lower value 1.01 | S. cerevisiae deletion strains, locus YLR268W, strain sec22, stronger effect = lower value 1 | S. cerevisiae deletion strains, locus YLR320W, strain mms22, stronger effect = lower value 1.02 | S. cerevisiae deletion strains, locus YLR330W, strain CHS5, stronger effect = lower value 1 | S. cerevisiae deletion strains, locus YLR342W, strain FKS1 (second series), stronger effect = lower value 0.984 | S. cerevisiae deletion strains, locus YLR342W, strain FKS1, stronger effect = lower value 1.03 | S. cerevisiae deletion strains, locus YLR357W, strain rsc2, stronger effect = lower value 1.02 | S. cerevisiae deletion strains, locus YLR370C, strain arc18, stronger effect = lower value 1.03 | S. cerevisiae deletion strains, locus YLR371W, strain rom2, stronger effect = lower value 1 | S. cerevisiae deletion strains, locus YLR384C, strain iki3, stronger effect = lower value 1.03 | S. cerevisiae deletion strains, locus YLR418C, strain cdc73, stronger effect = lower value 1.02 | S. cerevisiae deletion strains, locus YML016C, strain PPZ1, stronger effect = lower value 1.01 | S. cerevisiae deletion strains, locus YML032C, strain rad52, stronger effect = lower value 0.965 | S. cerevisiae deletion strains, locus YML120C, strain ndi1, stronger effect = lower value 1.01 | S. cerevisiae deletion strains, locus YML124C, strain tub3, stronger effect = lower value 1.02 | S. cerevisiae deletion strains, locus YMR058W, strain fet3, stronger effect = lower value 1.02 | S. cerevisiae deletion strains, locus YMR078C, strain ctf18, stronger effect = lower value 1.02 | S. cerevisiae deletion strains, locus YMR125W, strain sto1, stronger effect = lower value 1.02 | S. cerevisiae deletion strains, locus YMR129W, stronger effect = lower value 1.03 | S. cerevisiae deletion strains, locus YMR205C, strain PFK2, stronger effect = lower value 0.985 | S. cerevisiae deletion strains, locus YMR223W, strain ubp8, stronger effect = lower value 1.01 | S. cerevisiae deletion strains, locus YMR231W, strain pep5, stronger effect = lower value 1.03 | S. cerevisiae deletion strains, locus YMR263W, strain SAP30, stronger effect = lower value 0.991 | S. cerevisiae deletion strains, locus YMR307W, strain GAS1, stronger effect = lower value 1.04 | S. cerevisiae deletion strains, locus YNL067W, strain RPL9B, stronger effect = lower value 1 | S. cerevisiae deletion strains, locus YNL071W, strain lat1, stronger effect = lower value 1 | S. cerevisiae deletion strains, locus YNL128W, strain TEP1, stronger effect = lower value 0.975 | S. cerevisiae deletion strains, locus YNL153C, strain GIM3, stronger effect = lower value 1 | S. cerevisiae deletion strains, locus YNL183C, strain NPR1, stronger effect = lower value 0.97 | S. cerevisiae deletion strains, locus YNL209W, strain ssb2, stronger effect = lower value 1.01 | S. cerevisiae deletion strains, locus YNL233W, strain BNI4, stronger effect = lower value 1.01 | S. cerevisiae deletion strains, locus YNL248C, strain rpa49, stronger effect = lower value 1.03 | S. cerevisiae deletion strains, locus YNL250W, strain rad50, stronger effect = lower value 1.01 | S. cerevisiae deletion strains, locus YNL271C, strain bni1, stronger effect = lower value 1.01 | S. cerevisiae deletion strains, locus YNL298W, strain CLA4, stronger effect = lower value 1.02 | S. cerevisiae deletion strains, locus YNL307C, strain MCK1, stronger effect = lower value 1.03 | S. cerevisiae deletion strains, locus YNL322C, strain KRE1 (second series), stronger effect = lower value 1.03 | S. cerevisiae deletion strains, locus YNL322C, strain KRE1, stronger effect = lower value 0.999 | S. cerevisiae deletion strains, locus YNR049C, strain mso1, stronger effect = lower value 1.01 | S. cerevisiae deletion strains, locus YNR052C, strain pop2, stronger effect = lower value 1.02 | S. cerevisiae deletion strains, locus YOL006C, strain TOP1, stronger effect = lower value 1.05 | S. cerevisiae deletion strains, locus YOL012C, strain htz1 0.78 | S. cerevisiae deletion strains, locus YOL147C, strain pex11, stronger effect = lower value 1.01 | S. cerevisiae deletion strains, locus YOR001W, strain rrp6, stronger effect = lower value 1.02 | S. cerevisiae deletion strains, locus YOR061W, strain CKA2, stronger effect = lower value 1.01 | S. cerevisiae deletion strains, locus YOR069W, strain VPS5, stronger effect = lower value 0.995 | S. cerevisiae deletion strains, locus YOR070C, strain gyp1, stronger effect = lower value 1.02 | S. cerevisiae deletion strains, locus YOR080W, strain dia2, stronger effect = lower value 1.04 | S. cerevisiae deletion strains, locus YOR083W, strain WHI5, stronger effect = lower value 1.03 | S. cerevisiae deletion strains, locus YOR106W, strain vam3, stronger effect = lower value 1.01 | S. cerevisiae deletion strains, locus YOR136W, strain idh2, stronger effect = lower value 1.02 | S. cerevisiae deletion strains, locus YOR144C, strain elg1, stronger effect = lower value 1.01 | S. cerevisiae deletion strains, locus YOR184W, strain ser1, stronger effect = lower value 1.02 | S. cerevisiae deletion strains, locus YOR231W, strain MKK1, stronger effect = lower value 0.996 | S. cerevisiae deletion strains, locus YOR265W, strain rbl2, stronger effect = lower value 1.03 | S. cerevisiae deletion strains, locus YOR270C, strain vph1, stronger effect = lower value 1.07 | S. cerevisiae deletion strains, locus YOR290C, strain snf2, stronger effect = lower value 1.03 | S. cerevisiae deletion strains, locus YOR316C, strain cot1, stronger effect = lower value 1.02 | S. cerevisiae deletion strains, locus YPL051W, strain arl3, stronger effect = lower value 1.03 | S. cerevisiae deletion strains, locus YPL055C, strain LGE1, stronger effect = lower value 0.997 | S. cerevisiae deletion strains, locus YPL078C, strain atp4, stronger effect = lower value 1.02 | S. cerevisiae deletion strains, locus YPL106C, strain sse1, stronger effect = lower value 0.991 | S. cerevisiae deletion strains, locus YPL240C, strain hsp82, stronger effect = lower value 1.01 | S. cerevisiae deletion strains, locus YPL241C, strain CIN2, stronger effect = lower value 1.01 | S. cerevisiae deletion strains, locus YPL256C, strain CLN2, stronger effect = lower value 0.958 | S. cerevisiae deletion strains, locus YPR119W, strain clb2, stronger effect = lower value 1.01 | S. cerevisiae deletion strains, locus YPR141C, strain kar3, stronger effect = lower value 1.02 | S. cerevisiae deletion strains, locus YPR163C, strain tif3, stronger effect = lower value 1.03 | S. cerevisiae deletion strains, locus YPR167C, strain met16, stronger effect = lower value 1.02 | S. cerevisiae deletion strains, strain wtn01, stronger effect = lower value 1.01 | S. cerevisiae strains, strain wild type, stronger effect = lower value 0.981
